Results on 39 molecules are retold here after PubChem BioAssay (NCI).

About 83,000 compounds went through this panel and 20% of them were active in at least one assay; those are over-represented in the sample as a whole.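 Activity criterion: percent growth below 10, measured after cells in 96-well plates were exposed to a single compound concentration for 48 hours.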 Activity calls are given as the source filed them.

The test system of this experiment is SNB-75 CNS. The experiment can be described thus: NCI-60 one-dose screen, 48 h (100 = growth as untreated, 0 = no growth, -100 = all killed). The settings on record: 10 µM unless noted.
Consider `Nc1c(C(=O)c2ccc(F)cc2)sc2nc3c(cc12)CCCC3`, for which the growth is 85.8% (inactive).
Consider `COc1cccc(/C=C2\SC(N3CCN(c4ccccn4)CC3)=NC2=O)c1`, for which the growth is 102% (inactive).
With `CCCC(C(=O)OCC)C(C)OC(=O)OCC` (centres undefined), the growth was 79% (inactive).
Take `O=C(/C=C/CN1CCOCC1)Nc1cc2c(Nc3cccc(Cl)c3F)ncnc2cc1OCCOC(F)F`: the growth was 63% (inactive).
`COc1ccc(-c2nc3sccn3c2-c2ccnc(NCCCNS(=O)(=O)c3ccc4ccccc4c3)n2)cc1`: the growth is 85.5% (inactive).
As to `CC(CCc1ccccc1)NC(=O)c1n[nH]c(=O)c2ccccc12` (centres undefined), the growth was 96.6% (inactive).
On to `Cc1cc(NC(=O)COC(=O)c2sc3cc(F)ccc3c2Cl)no1`, for which the growth was 104% (inactive).
In the case of `COc1ccc(C(=O)c2cc(OC)c(OC)c(OC)c2)cc1/C=C/C(=O)c1ccc2c(c1)OCO2`, the growth is 28.2% (inactive).
In the case of `COc1ccc(/C=C/c2cc(N3CCOCC3)c3cc(F)c(F)cc3n2)cc1OC`, the growth is 48% (inactive).
As to `CCn1cc(C(=O)O)c(=O)c2cc(F)c(N3CCN(S(=O)(=O)c4c(C)cc(C)cc4C)CC3)cc21`, the growth is 70.8% (inactive).
The value for `O=C(Nc1cc(C(F)(F)F)cc(C(F)(F)F)c1)Nc1ccc(OCc2nnc(-c3ccc(Cl)cc3)o2)c(F)c1` was 14.8% (inactive).
On to `O=C(c1ccncc1)N1N=C(c2ccc(Cl)cc2)CC1c1c[nH]c2ccccc12` (centres undefined), for which the growth is 82.4% (inactive).
The value for `CC(Br)C(OC(=O)c1ccccc1Cl)c1cc2c(cc1Br)OCO2` (centres undefined) was 67.4% (inactive).
Take `CCC(c1ccc(OC)cc1)C(CC)c1ccc(O)c(CN2CCCC2)c1` (centres undefined): the growth was 71.5% (inactive).
As to `CC(C)(C)OC(=O)N[C@@H](Cc1ccccc1)C(=O)N(Cc1ccccc1)C1(C(=O)NCc2ccccc2)CCN(Cc2ccccc2)CC1`, the growth was 44.9% (inactive).
Turning to `Cn1c(-c2nonc2NC(=O)c2ccc(F)cc2)nc2ccccc21`, the growth was 100% (inactive).
In the case of `c1ccn2nnnc2c1`, the growth was 106% (inactive).
As to `c1cncc(CNc2ccccc2-c2nnc(Nc3ccc4c(c3)OCCO4)o2)c1`, the growth was 33.1% (inactive).
In the case of `COc1cc2nc(SCc3cc(OC)c(OC)c(OC)c3)n(Cc3ccccc3)c(=O)c2cc1OC` it was -16.6% (active); in that of `COc1ccc(C(=O)N2CCN(C(=O)c3cc(OC)c(OC)c(OC)c3)CC2)cc1OCCCCOc1cc2c(cc1OC)C(=O)N1CCC[C@H]1C=N2`, 110% (inactive).
Regarding `O=S(=O)(NCCNc1cc(-c2cn(-c3ccccc3)nc2-c2ccccc2)ccn1)c1cccc2ccccc12`, the growth was 59% (inactive).
As for `O=S(=O)(NCCNc1nccc(-c2c(-c3ccccc3)nc3sccn23)n1)c1ccc(O)cc1`, the growth was 28.7% (inactive).
The value for `Cc1ccc2c(c1)C(C)Cc1c(N(C)C)ncnc1N2C` (centres undefined) was 14% (inactive).
`CCN(CC)c1cc(/C=C/c2ccc(OC)c(OC)c2)nc2cc(F)c(F)cc12`: the growth is -68.5% (active).
Regarding `COc1ccc(-c2nc3sccn3c2-c2ccnc(NCCCNS(=O)(=O)c3ccc(C)cc3)n2)cc1`, the growth is 77.4% (inactive).
As to `C=C1C(=O)O[C@H]2[C@H]1CC/C(Cn1cc(-c3ccc(N)cc3)nn1)=C\CC[C@@]1(C)O[C@@H]21`, the growth is 25.6% (inactive).
The value for `CC(C)N(Cc1ccc(CN(C(=O)CCl)C(C)C)cc1)C(=O)CCl` was -60.5% (active); that for `COc1ccc(NC(=S)/N=c2\oc3c(OC)cccc3cc2-c2cc3ccccc3[nH]2)cc1` was -12.2% (active).
As to `Cc1cnc(NC(=O)C(Cc2ccccc2)NC(=O)c2ccccc2)s1` (centres undefined), the growth was 83.6% (inactive).
Consider `CC(C)C[C@H](NC(=O)Cn1ccc(NCc2ccccc2)cc1=O)B(O)O`, for which the growth was 56.9% (inactive).
With `CN1CCN(CCCOc2ccc3nc(Nc4ccc(C(F)(F)F)c(Cl)c4)ccc3c2)CC1`, the growth was 4.61% (active).
`O=C(CCCn1c2c(sc3ccccc32)c(=O)n2nnc(-c3ccccc3)c12)NCCc1cnc[nH]1`: the growth is -55.1% (active).
As for `CC1Cc2c(N(C)C)ncnc2N(C)c2ccc(Cl)cc21` (centres undefined), the growth is -12.4% (active).
Consider `O=C(Nc1ccc(F)cc1)c1cc([N+](=O)[O-])ccc1O`, for which the growth was 78.1% (inactive).
Regarding `CC(=O)Nc1ccc2c(c1)/C(=C\C=C/c1ccc([N+](C)(C)C)cc1)c1ccccc1-2`, the growth is -1.84% (active).
With `COc1ccc(-c2nc3sccn3c2-c2ccnc(NCCNS(=O)(=O)c3ccc(C(F)(F)F)cc3)n2)cc1`, the growth is 29.5% (inactive).
Take `O=C1C2=C(C(=O)c3c(O)ccc(O)c31)N(c1cccnc1)Cc1ccccc1O2`: the growth is 22.1% (inactive).
`CC(=O)Nc1ccc(S(=O)(=O)NC(CCC(=O)Nc2ccc(Cl)cc2)C(=O)O)cc1` (centres undefined): the growth is 69.2% (inactive).
The value for `COc1ccc(-c2cn[nH]c2-c2cc(OC)c3c(c2)OCCO3)cc1` was -5.75% (active).
